Pf growth 96h = P. falciparum growth inhibition at 96 hours; P. falciparum luciferase reporter growth, 96 h; 6.9% of 320,000 active; AID 504834; Potency, µM (doses to about 28.7 µM), inactives show at the top dose activity change, negative = inhibition, usual class: inhibitors; note: potency is the fitted concentration of half-maximal effect; % is set by controls: 0 for no effect and ±100 for the full control effect
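Plates of compound plus infected erythrocytes (2% hematocrit, 0.05% parasitemia final) incubate 96 hours, 37 C, 5% CO2. Detection reagent added; reduced luminescence from the parasites' luciferase reporter flags inhibition.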
Cycloheximide cs = affects cycloheximide protein synthesis inhibition readout, counter-screen. AID 2314. 12% of 300,000 active. cell reporter, cycloheximide protein synthesis inhibition counterscreen. max response, %; in the data active = max response mostly above about 13%, no sharp cut-off; inactive = mostly below about 14%; note: read at 38.3 µM for the half of the compounds with a filed dose; 0% is about no effect
Pf growth 48h = P. falciparum growth inhibition at 48 hours (one generation). Potency, µM (series often up to 28.7 µM), without a hit: at the top dose activity change, negative = inhibition, actives largely listed as inhibitors. 5.9% of 310,000 active. P. falciparum luciferase growth in erythrocytes, 48 h; note: potency is the fitted concentration of half-maximal effect; % is set by controls: 0 for no effect and ±100 for the full control effect
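First compound was added to culture medium, then infected red cells at 0.1% parasitemia and 2% hematocrit (final). After incubation at 37 C under 5% CO2, luciferase detection reagent was dispensed and light output recorded.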
HCV inhibitor = blocks hepatitis C virus; Huh7.5.1 HCVcc-Cre infection, luciferase reporter, 44 h; Potency, µM (titrated, usually from 41.8 µM), without a hit: at the highest dose activity change, negative = inhibition, most hits filed as inhibitors; 3.4% of 340,000 active; note: potency is the fitted concentration of half-maximal effect; % is set by controls: 0 for no effect and ±100 for the full control effect
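1,000 cells/well; 4 h culture; + compound; + HCVcc-Cre (~0.5 moi); 44 h; luciferase substrate, RT 15 min; read 15 sec.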
Shiga inhibitor = blocks Shiga toxin action in Vero cells; Vero cells, Shiga toxin protein synthesis inhibition reporter; inhibition, % at 38.7 µM; 9.2% of 290,000 active; in the data active = inhibition mostly above about 28%, no sharp cut-off; inactive = mostly below about 43%; note: 0% is about no effect
AMA1 RON2 block = AMA1-RON2 (P. falciparum) interaction inhibition | AID 720542 | Potency, µM (titrated, usually from 58.2 µM), for inactives: at the top dose activity change, negative = inhibition, hits mostly inhibitors | AlphaScreen AMA1-biotinylated RON2 peptide binding | 0.2% of 360,000 active;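 note: potency is the fitted concentration of half-maximal effect; 0% = vehicle wells and -100% = peptide control; nearly all actives have a fitted effect of over 45% in size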
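AMA1 (3D7) with his tag at 25 nM final met compounds first, then biotinylated RON2 peptide at 25 nM; detection used donor plus acceptor beads, 10 µg/mL apiece, read by AlphaScreen after 30 min at room temperature.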
Active calls of the source: *; ? = inconclusive; nt = no result shown; [ ] = remark or other dose. Compounds with a hit are over-represented: about 21% of the library has one in this group of screens. Unless noted, calls come from the whole dose curve; as a rule, active = well fitted curve in the direction sought with a large enough effect; inconclusive = small, poorly fitted or top-dose-only effect, or another doubt; inactive = no such curve, though single readings can be large; an effect the other way counts as inactive or inconclusive.

SMILES | Pf growth 96h | Cycloheximide cs | Pf growth 48h | HCV inhibitor | Shiga inhibitor | AMA1 RON2 block
Cc1ccc(C)c(OCc2ccc(C(=O)NN)o2)c1 | -24% | 11 | ? | 4% | 10 | 34%
Cc1cc(Nc2ccccc2)nn1C(=O)c1ccc(Br)cc1 | nt | 2 | 15% | 14µM* | -7 | 2%
COC(=O)c1ccc(NC(=O)CCCCCn2nnc3ccccc3c2=O)cc1 | 3.3µM* | 8 | 5.2µM* | -17% | 10 | -6%
CCOc1ccc(CCNC(=O)c2cccc(S(=O)(=O)N3CC(C)OC(C)C3)c2)cc1OCC (centres undefined) | 10µM* | nt | 9.3µM* | ? | nt | -5%
COc1ccccc1NC(=O)C1(C)Cc2ccccc2C(=O)O1 (centres undefined) | 167% | 9 | 13% | 6% | 23 | -2%
Cc1ccc(OCc2nc3ccccc3n2C(C(=O)NC(C)(C)C)c2ccncc2)cc1 (centres undefined) | nt | nt | nt | nt | nt | -14%
O=C(Nc1sc2c(c1C(=O)O)CCCC2)c1ccc(F)cc1 | ? | 33* | 40% | 4% | 49* | -1%
CCOc1ccc(C(Nc2cccnc2)c2cc(Cl)c3cccnc3c2O)cc1 (centres undefined) | ? | 8 | ? | ? | 10 | 6%
N#Cc1c(NC(=O)c2ccc([N+](=O)[O-])o2)sc2c1CCC2 | 52% | 28* | 76% | -2% | 97* | -18%
COc1cccc(CNC(=O)Cc2ccc(NC(=O)C3=C(C)OCCS3)cc2)c1 | ? | 29* | 54% | -23% | 41* | -1%
COc1cccc(Nc2nnc(SCc3cc([N+](=O)[O-])cc4c3OCOC4)s2)c1 | -3%[5.75 µM] | -5 | -20% | 11µM* | -21 | -7%
Cc1nn(C(C)C(=O)NC2CCCCCC2)c(=O)c2nn(-c3ccccc3)c(C)c12 (centres undefined) | 12µM* | 20 | -11% | ? | 38 | -8%
COc1ccc(-c2noc(CCC(=O)NCCc3ccccc3)n2)cc1 | -6% | 25* | 0%[0.00184 µM] | -22% | 45 | -4%
O=C(NC1CCCCC1)C(c1cccc2ccccc12)n1c(=O)c(-c2ccco2)nc2ccccc21 (centres undefined) | nt | nt | nt | nt | nt | -4%
CCC(=NCc1ccccc1)c1c(C(F)(F)F)[nH]n(-c2nc3ccccc3s2)c1=O | 17% | 21* | nt | 8% | 36 | -2%
CCOc1ccccc1C(=O)Nc1ccccc1-c1ccccc1 | 4.1µM* | -4 | 13% | -22% | -7 | 15%
C=C1C(c2ccc(C)cc2)=CCc2cc(C)cc(C)c21 | nt | 39* | nt | nt | 53* | nt
Cc1cc(-c2ccc3c(c2)COc2c4ccccc4nn2-3)on1 | nt | nt | nt | 31% | nt | 4%
CCC(=O)N1CCC2(CC1)Oc1ccc(Cl)cc1C(=O)C21CC(c2ccccc2)=NO1 (centres undefined) | ? | -5 | ? | -10% | -10 | 11%
O=C(NCc1nnnn1-c1ccc(F)c(F)c1)C(=O)c1c[nH]c2ccccc12 | ? | nt | -14% | 14% | nt | 2%
Cc1ccc(S(=O)(=O)N2CCCC2CNC(=O)C(=O)NC2CCCC2)cc1 (centres undefined) | ? | nt | -11% | ? | nt | 5%
O=C(Cn1cnc2ccccc2c1=O)OCC(=O)c1ccc2c(c1)OCCO2 | -27% | 2 | nt | 3% | -19 | 2%
O=C(NCC1CCCO1)c1cc(-c2ccc(F)cc2)no1 (centres undefined) | ? | 45* | 92% | 5% | 97* | 11%
COc1cccc(-c2nc(-c3ccc(NC(=O)c4ccncc4)cc3)no2)c1 | ? | -1 | nt | ? | 51 | 12%
Cc1c(Cl)cccc1-n1c(SCC(=O)NCc2ccccc2Cl)nnc1-c1ccncc1 | 8.3µM* | -3 | 8.3µM* | -13% | 26 | -8%
SMILES | Pf growth 96h | Cycloheximide cs | Pf growth 48h | HCV inhibitor | Shiga inhibitor | AMA1 RON2 block
COc1ccc(NCC(=O)Nc2cccc(S(=O)(=O)N3CCCC3)c2)cc1Cl | nt | nt | nt | 10µM* | nt | -22%
COC(=O)c1ccc(N2CCOCC2)c(NC(=O)Nc2cccc(OC)c2)c1 | -31% | -3 | 4% | -30% | -10 | 8%
COc1cc2[nH]c(=S)n(Cc3ccc(C)cc3)c(=O)c2cc1OC | 10µM* | -1 | -25% | -20% | -8 | 94%
Cc1cc(OCC(=O)OCC(=O)NCCN2C(=O)CSC2=O)ccc1Cl | -12% | nt | -4% | -11% | nt | 25%
COc1ccc(N(C(=O)c2snc(C(N)=O)c2N)C(C(=O)NC2CCCCC2)c2ccc(F)cc2)c(OC)c1 (centres undefined) | 14% | 5 | ? | -13% | 17 | -4%
O=C(COC(=O)c1cccnc1Cl)c1ccc2c(c1)OCCO2 | -22% | 35* | 39% | 5% | 88* | -11%
CCOC(=O)C1CCN(C(=O)CN2C(=O)CSc3ccc(S(=O)(=O)N4CCOCC4)cc32)CC1 | 58% | -3 | ? | 13% | -6 | -3%
CSc1ccc(CN2CCC2(C)C(=O)Nc2cccc(NS(C)(=O)=O)c2)cc1 (centres undefined) | nt | nt | nt | nt | nt | -12%
COc1ccccc1CNC(=O)CSc1ccc(C)cc1 | 19% | 15 | -1% | 17% | 14 | 0%
Clc1ccc(Nc2nnc(Cc3ccncc3)c3ccccc23)cc1 | 6.7µM* | nt | 13µM* | nt | nt | nt
CC(C)(C)NC(=O)CSc1ncnc2c1cnn2-c1ccccc1 | 0% | 30* | ? | -12% | 32 | -3%
NS(=O)(=O)c1ccc(NC(=S)NC(=O)c2ccc3c(c2)OCO3)cc1 | 28% | -3 | 23% | -4% | -7 | 10%
CCCn1c(SCC(=O)NC2CC2)nnc1-c1cccs1 | -18% | -1 | 13% | -1% | -31 | -10%
COc1ccccc1C(=O)COC(=O)CNS(=O)(=O)c1ccc(C)cc1 | 23% | 2 | 6% | -28% | -3 | 1%
NC(=O)COC(=O)/C=C/c1cccc(Br)c1 | 4% | 7 | 32% | 3% | 19 | 5%
CCN(CC)S(=O)(=O)c1ccc2oc(C(=O)NCc3ccc(C)cc3)c(C)c2c1 | nt | 0 | 9.3µM* | ? | -6 | -5%
c1ccc(-c2cnc(-c3cccnc3)o2)cc1 | 75% | 49* | 12% | ? | 59 | -5%
O=C(O)c1c(Cl)c(Cl)c(Cl)c(Cl)c1C(=O)OCC1CCCO1 (centres undefined) | nt | nt | nt | nt | nt | -6%
CC(=O)OCC(=O)[C@@]12OC3(CCCC3)O[C@@H]1C[C@H]1[C@@H]3CCC4=CC(=O)C=C[C@]4(C)[C@@]3(F)[C@@H](O)C[C@@]12C | 10µM* | -2 | 12µM* | -10%[8.37 µM] | -10 | -1%
COc1ccc(OC)c(CN2CCN(C(=O)c3cc(S(=O)(=O)N4CCOCC4)ccc3C)CC2)c1 | nt | nt | nt | -9% | nt | -2%
CC1CCc2c(sc(NC(=O)Cc3ccccc3)c2C(=O)Nc2ccc(Cl)cc2)C1 (centres undefined) | nt | -9 | nt | nt | -10 | nt
CC(C)=CCc1c(O)cc2c(c1O)C(=O)CC(c1ccc(O)cc1)O2 (centres undefined) | 22% | 23* | -8% | ? | 29 | -1%
COC(=O)c1cnn(-c2nc(-c3ccccc3)cs2)c1N | 76% | 42* | 85% | ? | 40* | -1%
CCOC(=O)CSc1ccc(C(=O)N2CCC3(CC2)OCCO3)cc1[N+](=O)[O-] | 7.4µM* | -2 | ? | 1% | 10 | 1%
Cc1ccc(C(=O)Nc2cccc3ccccc23)o1 | nt | nt | nt | -7% | nt | -21%
CCN(C(=O)COC(=O)C12CC3CC(CC(NC(C)=O)(C3)C1)C2)C1CCCCC1 | 11% | nt | 3% | 12% | nt | 9%
